Laboratory results taken from PubChem BioAssay AID1159580 (chemical genetic matrix, 2015).
Hit rate of the full screen: of about 5,500 compounds, about 2,000 (36%) were called active. Not shown: some 18% with an inconclusive outcome. Rule as the data show it: active = normalized growth mostly below about 0.91 (no sharp cut-off); inconclusive = no clear call, values can overlap the other calls; inactive = mostly above about 0.92. The list shows a part of the results.

Experiment: chemical genetic growth profiling, strain panel (AID 1159580);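 also: tested at 20 µM; growth read once vehicle control cultures reached saturation at 30 °C; 1 = growth at the plate median or of vehicle wells; lower values mean less growth of the strain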
Settings: S. cerevisiae deletion strains, growth OD

Measured: normalized growth

O=C(Cc1cccs1)NC1C(=O)N2C(C(=O)[O-])=C(C[n+]3ccccc3)CSC12 (stereo unspecified)
inactive: locus YAL013W, strain DEP1, hits give low values 1.01 | locus YAL021C, strain ccr4, hits give low values 0.966 | locus YAL026C, strain drs2, hits give low values 0.989 | locus YAL030W, strain snc1, hits give low values 0.994 | locus YBL061C, strain skt5, hits give low values 0.995 | locus YBR009C, strain hhf1, hits give low values 0.981 | locus YBR021W, strain FUR4, hits give low values 1 | locus YBR023C, strain chs3, hits give low values 0.993 | locus YBR171W, strain sec66, hits give low values 0.975 | locus YBR229C, strain ROT2, hits give low values 0.99 | locus YBR231C, strain swc5, hits give low values 0.985 | locus YBR279W, strain paf1, hits give low values 0.996 | locus YCL011C, strain gbp2, hits give low values 0.997 | locus YCL016C, strain dcc1, hits give low values 0.991 | locus YCL029C, strain bik1, hits give low values 1 | locus YCL069W, strain vba3, hits give low values 0.991 | locus YCR088W, strain abp1, hits give low values 0.982 | locus YDL005C, strain med2, hits give low values 0.968 | locus YDL035C, strain GPR1, hits give low values 0.998 | locus YDL040C, strain nat1, hits give low values 0.983 | locus YDL074C, strain BRE1, hits give low values 1.01 | locus YDL101C, strain DUN1, hits give low values 1.02 | locus YDL134C, strain PPH21, hits give low values 1 | locus YDL185W, strain tfp1, hits give low values 0.991 | locus YDL192W, strain arf1, hits give low values 0.992 | locus YDR001C, strain nth1, hits give low values 0.996 | locus YDR069C, strain doa4, hits give low values 0.964 | locus YDR101C, strain arx1, hits give low values 1.01 | locus YDR137W, strain rgp1, hits give low values 0.988 | locus YDR159W, strain sac3, hits give low values 0.962 | locus YDR162C, strain NBP2, hits give low values 1.01 | locus YDR195W, strain ref2 1.01 | locus YDR297W, strain sur2, hits give low values 0.989 | locus YDR318W, strain mcm21, hits give low values 0.998 | locus YDR334W, strain swr1, hits give low values 0.993 | locus YDR335W, strain msn5, hits give low values 0.996 | locus YDR388W, hits give low values 0.99 | locus YDR392W, strain spt3, hits give low values 0.994 | locus YDR502C, strain sam2, hits give low values 0.985 | locus YEL003W, strain gim4, hits give low values 0.969 | locus YEL037C, strain rad23, hits give low values 1 | locus YEL061C, strain CIN8 (second series), hits give low values 1 | locus YEL061C, strain CIN8, hits give low values 1.01 | locus YER015W, strain faa2, hits give low values 0.983 | locus YER016W, strain bim1, hits give low values 0.983 | locus YER110C, hits give low values 0.992 | locus YER111C, strain swi4, hits give low values 0.96 | locus YER155C, strain BEM2 (second series), hits give low values 0.987 | locus YER155C, strain BEM2, hits give low values 1 | locus YER167W, strain BCK2, hits give low values 0.991 | locus YFR010W, strain ubp6, hits give low values 0.986 | locus YGL078C, strain dbp3, hits give low values 0.99 | locus YGL086W, strain mad1, hits give low values 0.999 | locus YGL167C, strain pmr1, hits give low values 0.985 | locus YGL173C, strain kem1, hits give low values 0.982 | locus YGL227W, strain vid30, hits give low values 0.979 | locus YGL240W, strain doc1, hits give low values 0.956 | locus YGL248W, strain PDE1, hits give low values 1.02 | locus YGL253W, strain hxk2, hits give low values 0.999 | locus YGR135W, strain pre9, hits give low values 0.978 | locus YGR252W, strain gcn5, hits give low values 0.941 | locus YHR013C, strain ard1, hits give low values 0.981 | locus YHR027C, strain rpn1, hits give low values 0.991 | locus YHR030C, strain SLT2, hits give low values 1.01 | locus YHR079C, strain IRE1 (second series), hits give low values 0.996 | locus YHR094C, strain hxt1, hits give low values 0.998 | locus YHR129C, strain ARP1, hits give low values 1.01 | locus YHR142W, strain chs7, hits give low values 0.963 | locus YHR200W, strain rpn10, hits give low values 0.994 | locus YIL066C, strain RNR3, hits give low values 1.02 | locus YIL073C, strain SPO22, hits give low values 1.09 | locus YIL125W, strain kgd1, hits give low values 0.999 | locus YIR030C, strain dcg1, hits give low values 1.01 | locus YJL092W, strain hpr5, hits give low values 0.986 | locus YJL095W, strain BCK1 (second series), hits give low values 0.961 | locus YJL095W, strain BCK1, hits give low values 1.03 | locus YJL115W, strain asf1, hits give low values 0.981 | locus YJL129C, strain trk1, hits give low values 0.99 | locus YJL134W, strain LCB3, hits give low values 1 | locus YJL154C, strain vps35, hits give low values 0.983 | locus YJL164C, strain tpk1, hits give low values 0.985 | locus YJL166W, strain qcr8, hits give low values 0.979 | locus YJL168C, strain set2, hits give low values 0.994 | locus YJL187C, strain SWE1 (second series), hits give low values 1.01 | locus YJL187C, strain SWE1, hits give low values 0.978 | locus YJR043C, strain POL32, hits give low values 1.01
